Source: PubChem
An excerpt weighted towards active compounds, which were near 1.6% of everything screened.
NALP1 yeast inh: NALP1 inflammasome inhibitors in reconstituted yeast, colorimetric, S. cerevisiae, triplicate retest | S. cerevisiae NALP1/ASC/caspase-1 growth, X-gal OD620, 72 h | inhibition, % at 10 µM | hit rate 0.61% among 280,000 | AID 2071, 2009; in the data active = inhibition mostly above about 24%, no sharp cut-off; inactive = mostly below about 32%
CR mimetic SO: reduction of superoxide in aged yeast, primary screen, HTS. S. cerevisiae aged cells, superoxide DHE fluorescence; hits give low values. hit rate 0.18% among 330,000. superoxide response (% of plate mean), % at 10 µM. AID 2690, 2010;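 active = superoxide response under a set limit, about three screen SD below normal, cut at about 65% in these data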;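 also: yeast aged for seven days with compound at 30 °C before DHE staining; 100% = average MFI of all compound-treated wells on the plate with controls excluded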
V-ATPase pHluor: regulators of yeast V-ATPase proton pumping, primary screen, pHLuorin cytosolic pH fluorescence. S. cerevisiae. response, % at 10 µM. hit rate 0.37% among 350,000. AID 504577, 2011; in the data active = response mostly above about 7.3%, no sharp cut-off; inactive = mostly below about 5.4%; also: actives read high
NALP3 yeast inh: NALP3 inflammasome inhibitors in reconstituted yeast, primary screen, luminescence, uHTS; Yeast reconstituted NLRP3/ASC/caspase-1, beta-gal luminescence, 24 h; inhibition, % at 10 µM; hit rate 0.39% among 330,000; AID 2825, 2010;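 active = inhibition of 50% or more; inactive = inhibition below 50%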;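 also: plate controls were induced DMSO wells for no effect and uninduced yeast grown without galactose for full effect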
PERK inhibitor: block of dimerizer-induced PERK translation repression, primary screen, PERK inhibitor project, CHO PERK-DD cells, SEAP luminescence, HTS | hit rate 0.17% among 220,000 | inhibition, % at 5.6 µM | CHO PERK-DD fusion, SEAP luminescence translation reporter | AID 1416, 2008;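 active = inhibition above the mean inhibition of all tested compounds plus 3 SD, set separately per screening campaign, cut at about 2.9% in these data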;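 also: PERK kinase domain activated by AP20187 dimerizer at 100 nM; 0% = DMSO with dimerizer and 100% = rapamycin at 8.4 µM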
Target sequence (Q9NZJ5 whole entry, looked up, the tested form may be a part): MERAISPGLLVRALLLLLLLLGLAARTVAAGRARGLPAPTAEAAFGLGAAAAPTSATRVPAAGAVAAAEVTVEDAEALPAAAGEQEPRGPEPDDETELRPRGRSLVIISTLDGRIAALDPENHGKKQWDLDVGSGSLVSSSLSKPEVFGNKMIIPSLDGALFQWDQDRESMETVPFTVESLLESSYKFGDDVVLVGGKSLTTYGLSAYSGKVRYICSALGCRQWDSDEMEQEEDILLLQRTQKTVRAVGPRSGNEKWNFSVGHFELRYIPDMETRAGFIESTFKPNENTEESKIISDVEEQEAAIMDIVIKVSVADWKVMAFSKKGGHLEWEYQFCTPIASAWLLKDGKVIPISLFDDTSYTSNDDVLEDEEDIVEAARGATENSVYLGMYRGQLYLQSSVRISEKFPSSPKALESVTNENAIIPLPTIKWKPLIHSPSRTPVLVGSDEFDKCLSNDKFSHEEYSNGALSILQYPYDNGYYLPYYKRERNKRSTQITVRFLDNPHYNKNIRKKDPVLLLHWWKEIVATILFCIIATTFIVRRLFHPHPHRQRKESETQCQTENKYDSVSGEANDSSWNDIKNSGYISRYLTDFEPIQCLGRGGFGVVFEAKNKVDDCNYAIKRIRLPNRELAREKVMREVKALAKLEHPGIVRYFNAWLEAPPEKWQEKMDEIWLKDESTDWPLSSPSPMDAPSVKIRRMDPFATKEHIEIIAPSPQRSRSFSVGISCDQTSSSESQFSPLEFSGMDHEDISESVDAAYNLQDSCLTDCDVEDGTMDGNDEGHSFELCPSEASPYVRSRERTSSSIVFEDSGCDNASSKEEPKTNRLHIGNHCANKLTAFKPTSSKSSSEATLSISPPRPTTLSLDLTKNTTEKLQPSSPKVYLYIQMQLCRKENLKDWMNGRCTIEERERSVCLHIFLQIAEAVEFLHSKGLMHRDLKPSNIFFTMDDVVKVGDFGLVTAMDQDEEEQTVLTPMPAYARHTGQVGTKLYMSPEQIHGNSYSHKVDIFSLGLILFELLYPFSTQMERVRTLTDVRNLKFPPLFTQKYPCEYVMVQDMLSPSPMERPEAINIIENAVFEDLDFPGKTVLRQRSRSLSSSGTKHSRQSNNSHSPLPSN
Rce1 inh: yeast Rce1p protease inhibitors, primary screen, biochemical, fluorescence, cell-free homogeneous; CAAX prenyl protease 2 (Saccharomyces cerevisiae (strain ATCC 204508 / S288c)), Q03530; AID 2563, 2010; calls only; yeast membranes, quenched prenylated peptide cleavage fluorescence; hit rate 0.27% among 290,000;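 active = fall in fluorescence gain of 50% or more versus controls, with final raw signal at or below 3038400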;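 also: plate controls were neutral control wells for no effect and wells lacking membranes for full effect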
* marks the source's active call; other numbers are inactive results; i = inactive; ? = inconclusive; nt = not tested or not shown; + = active, no number.

SMILES	NALP1 yeast inh	CR mimetic SO	V-ATPase pHluor	NALP3 yeast inh	PERK inhibitor	Rce1 inh
COc1ccc(N(CC(=O)Nc2nccs2)S(=O)(=O)c2c(C)nn(C)c2C)cc1	-3.9	101.9	14.1*	-0.7	0.7	nt
O=C(CCl)Nc1ccc(-c2ccccc2)cc1	-22.4	110.0	2.0	-8.1	0.1	i
N#C/C(=C/c1ccc(N2CCCCC2)o1)C(=O)Nc1ccc2ccccc2c1	32.5	nt	41.1*	nt	-0.1	i
N#Cc1c(N)oc(-c2ccco2)c1-c1ccco1	2.1	100.3	-1.6	2.8	1.0	i
Cc1ccc(/C=C/C(=O)OCC(=O)NCCN2C(=O)CSC2=O)o1	12.0	121.7	-1.5	-9.5	3.2*	i
CC1C(=O)N(Cc2cn(Cc3ccco3)nn2)CCS(=O)(=O)N1Cc1ccc(-c2cccc(N(C)C)c2)cc1 (stereo unspecified)	nt	nt	0.0	nt	nt	nt
C[C@H](CO)N1C[C@H](C)[C@@H](CN(C)S(=O)(=O)c2cn(C)cn2)OCc2cn(nn2)CCCC1=O	nt	nt	-3.3	nt	nt	nt
CC(C)[C@H](NC(=O)c1ccccc1Cl)C(=O)Nc1nc(-c2ccccn2)cs1	-33.9	112.5	-0.8	-11.3	-0.5	i
Cc1cc(Cl)ccc1OCC(=O)N/N=C/c1ccc(OC2OC(CO)C(O)C(O)C2O)cc1 (stereo unspecified)	nt	103.7	0.8	-0.1	0.0	i
Cc1ccc(S(=O)(=O)N2C[C@H]3C(=O)C[C@@H](c4cccc(Cl)c4)N(S(=O)(=O)c4ccc(C)cc4)[C@H]3C[C@H]2c2ccccc2)cc1	nt	nt	-1.5	nt	nt	nt
CN=C1SC(CC(=O)Nc2ccccc2F)C(=O)N1C (stereo unspecified)	nt	98.4	3.6	23.2	4.4*	i
O=C(Cn1cc2c(n1)CCCC2)NCC1CCCO1 (stereo unspecified)	-8.9	97.8	3.4	-4.9	3.2*	i
COc1ccc(CCC(=O)O)c(C(CC(=O)O)C(=O)O)c1OS(=O)(=O)c1ccc(C)cc1 (stereo unspecified)	nt	nt	-2.5	nt	nt	nt
O=C(O)CCC(=O)Nc1nc2nc(-c3ccccc3)cc(-c3ccccc3)n2n1	11.4	111.5	-2.5	8.7	1.1	+
COc1ccc(C(CNC(=O)Cc2c(F)cccc2Cl)N2CCCCC2)cc1 (stereo unspecified)	23.0*	87.9	1.2	5.3	0.8	i
COc1ccc(NS(=O)(=O)c2cccc(C(=O)N/N=C(/C)c3ccc(-n4ccnc4)cc3)c2)cc1	nt	nt	-4.8	nt	nt	nt
Cc1ccc([C@H]2N[C@]3(CCCN(Cc4ccco4)C3=O)[C@H]3C(=O)N(C)C(=O)[C@@H]23)cc1	nt	nt	1.7	nt	nt	nt
CCCN1CCC(NC(=O)Nc2ccc(F)cc2F)CC1	8.5	94.7	15.1*	7.5	0.3	i
C[C@@H]1CN([C@@H](C)CO)C(=O)c2cc(Br)cnc2O[C@H]1CN(C)C(=O)Nc1ccccc1	nt	nt	-1.1	nt	nt	nt
CCOCCCNC(=O)C(NC(=O)c1ccc(NC(C)=O)cc1)c1ccccc1 (stereo unspecified)	30.8	61.2*	-0.5	1.7	-0.1	i
COCc1c(C(=O)Nc2nnc(C3CC3)s2)oc2ccccc12	nt	nt	0.2	nt	nt	nt
COc1ccc(Cn2c(=O)[nH]c3cc(C(=O)N4CCN(Cc5ccccc5)CC4)ccc3c2=O)cc1	26.9*	96.2	3.8	-1.5	-1.1	i
NC(=O)COc1ccc(/C=N/NS(=O)(=O)c2ccccc2)cc1	39.5*	108.4	-0.2	1.8	0.2	i
O=C(Nc1ccccc1-c1nnc(SCc2ccc(Cl)cc2)o1)c1ccccc1	20.8	104.9	-3.0	4.5	0.4	i
O=C(c1ccco1)N1CCN(C(=O)c2ccc(CS(=O)c3ccc(F)cc3)o2)CC1 (stereo unspecified)	44.3*	95.4	-3.0	13.1	nt	i
SMILES	NALP1 yeast inh	CR mimetic SO	V-ATPase pHluor	NALP3 yeast inh	PERK inhibitor	Rce1 inh
COc1ccc(CCC(C)NC2C3CC4CC(C3)CC2C4)cc1 (stereo unspecified)	14.7	nt	15.8*	nt	-0.6	i
COc1ccccc1NC(=O)CCNC(=O)C1CCN(S(=O)(=O)c2ccccc2)CC1	nt	nt	1.2	nt	nt	nt
COCCNc1nc(-c2ccc(OC)cc2)c(-c2ccc(OC)cc2)s1	35.1*	100.8	0.1	22.8	-0.4	i
CCCCn1c(CNC(=O)Cc2ccccc2)nc2ccccc21	32.0	114.1	-0.2	-15.9	0.0	i
CCCn1c(=S)[nH]c2cc(C(=O)N3CCN(c4ccc(F)cc4)CC3)ccc2c1=O	nt	nt	-0.4	nt	nt	nt
CC(=O)Nc1ccc(Br)c(Cl)c1	29.7	96.0	2.6	21.9	1.5	i
COc1cc(C(C)=O)ccc1OCC(=O)N1CCCC1c1ccc2c(c1)OCCCO2 (stereo unspecified)	nt	nt	-2.1	nt	nt	nt
CCn1cc(/C=C(\NC(=O)c2ccccc2)C(=O)N2CCOCC2)c2ccccc21	-1.4	nt	1.5	3.6	nt	+
CC(c1ccc2ccccc2c1)c1ccccc1C(=O)O (stereo unspecified)	nt	nt	0.3	nt	nt	nt
C[C@H]1COc2c(C3(N)CC3)c(F)cc3c(=O)c(C(=O)O)cn1c23	-20.3	91.5	nt	nt	2.1	i
C[C@]12CS(=O)(=O)C[C@H]1SC(=S)N2c1ccccc1	19.0	103.3	-0.9	15.9	4.7*	i
Clc1ccc2c(SCC3CO3)c3ccccc3nc2c1 (stereo unspecified)	nt	nt	-13.3	nt	nt	nt
Cc1cc(C)c(C)c(OCC(=O)N2CCOCC2)c1	43.7*	97.5	2.5	12.8	-0.2	i
CCNc1nc2nc3ccc(C)cn3c(=O)c2cc1C(=O)NCC1CCCO1 (stereo unspecified)	10.6	97.7	-56.0	1.8	-1.0	?
COc1cc(OC)c(OC)cc1/C=N/Nc1nc2ccccc2[nH]1	-3.0	93.0	-1.0	11.6	-0.2	i
O=C(Oc1ccc2c(-c3ccccc3)cc(=O)oc2c1)c1cccs1	22.4	91.7	1.7	9.0	0.5	i
CC(C)(C)NNC(=S)Nc1cccc(C(F)(F)F)c1	nt	115.9	1.2	27.5	0.8	i
O=C(Nc1cc(Cl)ccc1-n1cncn1)c1ccco1	1.6	92.2	3.8	13.8	nt	i
CC(C)(C)c1ccc2c(c1)N(CC(=O)O)C(=O)CO2	0.8	108.4	-2.6	-2.3	-0.8	i
CCC(C)(C)c1ccc(OCCCC[n+]2cccc(C)c2C)c(C(C)(C)CC)c1	29.0	65.5*	6.6	37.3	-0.5	+
O=C(Nc1cccc(C(F)(F)F)c1)C1CCCCC1	26.3	111.2	1.3	24.4	0.2	i
Nc1c(C(=O)NCCN2CCOCC2)c2nc3ccccc3nc2n1-c1cccc(F)c1	9.0	106.3	-3.2	9.5	-0.2	+
CC(C)(ONC(=O)Nc1ccccc1Cl)C(=O)O	29.8*	107.2	6.7	7.2	0.4	i
Cc1cc(=O)oc2c3c(cc(OCC(=O)N4CCC(C(=O)O)CC4)c12)OC(C)(C)CC3	1.9	81.5	-1.3	16.5	nt	+
